# 12-LOX inh – blocks human arachidonate 12S-lipoxygenase. purified 12hLO, xylenol orange hydroperoxide absorbance. P18054. 580,000 compounds, 1.1% hits. Potency, µM (top dose mostly 108 µM), without a hit: at the highest dose activity change, negative = inhibition, usual class: inhibitors; also: % is scaled to controls: 0 for no effect and ±100 for the full control effect
# Target sequence (P18054 whole entry, looked up): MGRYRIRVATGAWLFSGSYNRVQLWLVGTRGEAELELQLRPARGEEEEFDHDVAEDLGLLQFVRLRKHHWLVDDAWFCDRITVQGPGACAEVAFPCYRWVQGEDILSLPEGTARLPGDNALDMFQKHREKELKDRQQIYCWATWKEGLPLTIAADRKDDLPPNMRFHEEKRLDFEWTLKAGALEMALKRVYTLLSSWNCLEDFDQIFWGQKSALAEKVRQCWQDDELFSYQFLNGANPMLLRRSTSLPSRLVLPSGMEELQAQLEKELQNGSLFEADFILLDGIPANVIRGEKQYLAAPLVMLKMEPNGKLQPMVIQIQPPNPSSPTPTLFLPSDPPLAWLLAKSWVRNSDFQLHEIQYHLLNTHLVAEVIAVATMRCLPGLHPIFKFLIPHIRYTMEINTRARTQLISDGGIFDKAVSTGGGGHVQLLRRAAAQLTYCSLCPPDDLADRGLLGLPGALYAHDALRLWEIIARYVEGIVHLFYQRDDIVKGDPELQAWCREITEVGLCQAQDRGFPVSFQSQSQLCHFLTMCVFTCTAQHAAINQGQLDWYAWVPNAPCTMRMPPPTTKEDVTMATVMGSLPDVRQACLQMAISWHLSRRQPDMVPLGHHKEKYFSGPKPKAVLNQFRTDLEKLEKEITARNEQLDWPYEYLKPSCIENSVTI
#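 Hydroperoxide product was detected by ferrous iron/xylenol orange as the 573 to 405 nm absorbance ratio. Arachidonic acid at 40 uM (final) was turned over for 30 min at room temperature by 150 nM human 12hLO, pH 7.0 Hepes buffer, after 15 min compound preincubation.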
# gsp agonist – gsp mutant agonism; AID 624287; Potency, µM (doses to about 76.9 µM), for inactives: at the highest dose activation (cAMP increase), hits mostly activators; 340,000 compounds, 0.13% hits; gsp mutant cells, cAMP HTRF, 30 min; active = well fitted activation curve with a large enough effect; inconclusive = small, poorly fitted or top-dose-only effect, or another doubt; inactive = no such curve, though single readings can be large or run the other way; cell line not stated here;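 also: phosphodiesterase inhibitor Ro 20-1724 added with compounds to block cAMP breakdown; nearly all actives have a fitted effect of over 60% in size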
#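 Cells in DMEM/10% FBS with G418 were pretreated with compounds in DMSO plus […] (300 uM stock) for 30 min at 37C. cAMP was measured by HTRF (cAMP-d2 plus anti-cAMP antibody-K) after 30 min at room temperature.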
# gsp antagonist – gsp mutant antagonism; gsp-mutant cells, cAMP HTRF, 30 min; Potency, µM (series often up to 76.9 µM), inactives show at the top dose activity change, negative = inhibition, hits mostly inhibitors; 340,000 compounds, 0.4% hits; AID 624288; calls by dose curve; cell line not stated here;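 also: intracellular cAMP measured with PDE inhibitor Ro 20-1724 present during compound exposure; % is scaled to controls: 0 for no effect and ±100 for the full control effect; nearly all actives have a fitted effect of over 65% in size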
#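 Measurement of cellular cAMP by homogeneous time-resolved fluorescence following a 30 min compound exposure at 37C. The PDE inhibitor […] was present throughout; the assay buffer was DPBS with 0.05% BSA and 0.005% Tween 20.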
# Mito fusion yeast – mitochondrial division inhibition or fusion activation. S. cerevisiae fusion-defective mutant growth rescue, CellTiterGlo 48 h. Potency, µM (highest dose often 46.1 µM), without a hit: at the highest dose growth rescue (activation), actives largely listed as activators. 320,000 compounds, 0.23% hits; also: % of control where 0% means no effect; nearly all actives have a fitted effect of over 45% in size
#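 Luminescent cell viability in 1536-well qHTS format served as the measure of rescued growth in ts fusion-mutant S. cerevisiae cultured on non-fermentable YPEG for 48 hours at 37C.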
# FUS yeast rescue – suppressors of FUS proteinopathy in yeast | S. cerevisiae FUS-expressing, growth rescue, OD600, 24 h | Potency, µM (highest dose often 76.6 µM), usual class: activators | 390,000 compounds, 0.24% hits | AID 1347120;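 also: plate controls were DMSO vehicle for no effect and reference control for full effect; nearly all actives have a fitted effect of over 55% in size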
#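 Yeast expressing FUS under galactose induction, OD 0.005 in 2% galactose medium; compounds in a dilution series, 24 h at 30C. Growth rescue by absorbance at 600 nm; CP55940 positive control, DMSO negative.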
# Starred values were filed as active, the others as inactive; i = inactive; u = inconclusive; x = no result given; ! = not active in a repeat; [ ] = dose if it differs, or a comment. Shown are actives, neighbours in structure and some others; about 1.6% of the full set was active somewhere. Unless noted, calls follow the shape of the dose curve; as a rule, active = well fitted curve in the direction sought with a large enough effect; inconclusive = small, poorly fitted or top-dose-only effect, or another doubt; inactive = no such curve, though single readings can be large; an effect the other way counts as inactive or inconclusive. Potency is read from the fitted curve at half-maximal effect.
SMILES,12-LOX inh,gsp agonist,gsp antagonist,Mito fusion yeast,FUS yeast rescue
CCOCCOC(C)C(=O)NCC(C)(C)c1ccccc1OC (stereo not given),8%,x,x,x,x
COc1ccc(C2=Nn3c(nnc3-c3ccccc3OC)SC2)cc1OCC1CC1,35µM*,x,x,x,u
Cc1ccc(-c2cc(C(=O)OCC(=O)N(C)c3c(N)n(Cc4ccccc4)c(=O)[nH]c3=O)c3ccccc3n2)o1,7.1µM*,11%[15.4 µM],-15%,-4%,i
O=C1NC(=S)S/C1=C/c1ccc(Oc2cnccn2)cc1,-12%,1%[15.4 µM],11µM*,-6%,i
Cc1ccc(NC(=S)NC(=O)c2ccc(F)cc2)cc1S(=O)(=O)Nc1ccccc1Cl,5µM*,0%[15.4 µM],-9%,u,i
O=C1C(=O)N(CCN2CCOCC2)C(c2cccc(Cl)c2)/C1=C(\O)c1ccc2c(c1)OCCO2 (stereo not given),u,u,-1%,-5%,i
N=C1SCC(=O)N1c1ccccc1Cl,3%,-26%,-7%,4%,i
CCOC(=O)c1sc2nc(C)[nH]c(=S)c2c1C,3%,13µM*,3%,13%,i
CC1=NN(c2nc(-c3ccc(Cl)cc3)cs2)C(=O)C1,5.6µM*,8%,7%,-5%,i
O=C(NCC1CCCO1)C(c1cccs1)N(Cc1cccs1)C(=O)Cn1nnc(-c2cccs2)n1 (stereo not given),u,14%,-21%,-1%,i
Cc1ccc(-c2nn(-c3ccccc3)cc2/C=C/C(=O)OCC(=O)NC2CC2)o1,0%,26%,50µM*,-2%,i
Oc1ccc(CN2CCCCC2)c2cccnc12,u,-47%,-15%,-1%,i
Cc1ccc(-c2cc(C(=O)OCC(=O)NC34CC5CC(CC(C5)C3)C4)c3ccccc3n2)o1,1.3µM*,x,x,x,x
O=C1CC(c2ccc(F)cc2)c2cc3c(cc2N1)CCC3 (stereo not given),-21%,u,0%,11µM*,i
CCN(CC)c1ccc(C(=C2C=CC(=[N+](CC)CC)C=C2)c2ccc(S(=O)(=O)O)cc2S(=O)(=O)[O-])cc1,u,-16%,u,x,32µM*
CC1=C(C(=O)OCc2ccccc2)C(c2ccccc2[N+](=O)[O-])NC(=O)N1C (stereo not given),16µM*,-30%,-14%,2%,i
O=C(CSc1nnc(-c2cccnc2)n1Cc1ccco1)Nc1ccc(Cl)cc1,x,x,x,x,i
CC1=NN(Cc2ccccc2)C(=O)C1C(c1ccccc1)C(C#N)C#N (stereo not given),18%,-19%,6%,-1%,i
Cc1ccc(C)n1C1C(=O)N(Cc2ccc(C(C)C)cc2)c2ccc(F)cc21 (stereo not given),35µM*,x,x,x,x
O=C1NN(c2ccc(Br)cc2)C(=O)/C1=C\c1ccc(O)cc1O,40µM*,10%,-6%,-7%,i
Cc1ccc(Cl)cc1N1CCN(C(=O)CCS(=O)(=O)c2cccc3nonc23)CC1,-8%,3%[15.4 µM],-12%,14µM*,i
COC1CCN(C(=O)c2ccnc(-c3nnc4ccc(Nc5ccccc5)nn34)c2)CC1,48%[176 µM],x,x,x,x
O=C(Nc1ccccc1N1CCN(C(=O)c2ccccc2)CC1)c1cc(Br)ccc1Cl,-11%,-65%,-21%,11%,25µM*
c1csc(-c2nc3ccccn3c2NC2CCCCC2)c1,-19%,-10%[15.4 µM],-8%,-5%,i
Cc1cccc(CN2CCN(C(=O)c3cccc4ccccc34)CC2)c1,u,6%[15.4 µM],10%,2%,i
SMILES,12-LOX inh,gsp agonist,gsp antagonist,Mito fusion yeast,FUS yeast rescue
COC(=O)C1=C(C)N(Cc2ccc(Br)cc2)C(=S)NC1c1cccc(F)c1 (stereo not given),35µM*,x,x,x,x
Cc1ccc(-n2c(COc3cccc(C)c3)n[nH]c2=S)cc1,u,-38%,u,9%,i
Brc1cccc(-c2nc(-c3ccccc3)no2)c1,1%,x,x,x,x
O=C1N(Cc2cccc(F)c2F)CCCC1(O)CNCc1cccc(F)c1 (stereo not given),21%,x,x,x,x
Nc1cccc(C(=O)NCc2cccnc2)c1,36%,x,x,x,x
O=C(COC(=O)c1c2ccccc2cc2ccccc12)Nc1ncc(C(F)(F)F)cc1Cl,-46%,25µM*,-1%,-1%,i
CCOC(=O)c1oc2ccccc2c1CN1CCN(C)CC1,35µM*,u,u,-7%,u
O=C(Nc1nc(-c2c[nH]c3ccccc23)cs1)C1CCC1,50µM*,x,x,x,x
CN1C[C@H](C(=O)Nc2cccc(F)c2)C[C@H]1c1cccc(C(F)(F)F)c1,20µM*,x,x,x,x
O=C(CCl)Nc1cccc2ncccc12,-14%,-9%,-10%,-21%,i
O=S(=O)(c1ccc(NC(=S)NC23CC4CC(CC(C4)C2)C3)cc1)N1CCCCC1,45µM*,-2%,x,x,i
COc1cccc(/C=C2\SC(=S)N(NS(=O)(=O)c3ccc(C)cc3)C2=O)c1OC,u,x,x,5µM*,x
CCCCNc1c(-c2ccc(OC)c(SC(C)CC)c2)nc2ccc(Cl)cn12 (stereo not given),u,5%,-21%,x,u
O=C(C1CCCN(Cc2ccc(Cl)cc2)C1)N1CCCCC1 (stereo not given),0.63µM*,-23%,12%,15%,i
Cc1nn(Cc2ccc(Cl)cc2)c(C)c1NC(=O)c1cc(-c2ccco2)on1,u,11%,-32%,-1%,u
O=C(NN=C1CCCCCC1)NC1CCCCC1,-4%,-14%[15.4 µM],2%,-4%,i
Cc1ccc(C)c(N2CCN(C(=O)C3CCCN(S(=O)(=O)c4cccc5nsnc45)C3)CC2)c1 (stereo not given),-16%,x,x,x,u
CN1c2ccccc2C(O)=C(C(=S)Nc2ccc(F)c(Cl)c2)S1(=O)=O,1%,9%[15.4 µM],40µM*,7%,i
O=C(O)CSc1nc(-c2ccc(Cl)cc2)nc2c1oc1ccccc12,u,0%,u,8.9µM*,i
CCN(CC)c1ncnc2ccc(Br)cc12,-1%,18µM*,1%,-5%,i
Cc1ccc(C(=O)Nc2ccc3oc(=O)ccc3c2)c(Cl)c1,9%,x,x,x,x
CC(C)c1ccc(-c2nc3cc(NC(=O)c4cccnc4)ccc3o2)cc1,40µM*,x,x,x,x
O=c1c(O)c(-c2ccccc2)oc2cc(O)cc(O)c12,11%,x,-15%,x,i
COc1cc(N=Nc2ccc(Br)cc2)cc(C=O)c1O,3.2µM*,2%,x,x,i
COc1ccc(NC(=O)N2CCC(c3ccccc3)C2)c(OC)c1 (stereo not given),0%,-2%,50µM*,2%,i
SMILES,12-LOX inh,gsp agonist,gsp antagonist,Mito fusion yeast,FUS yeast rescue
O=C(c1ccco1)N1CCN(CCCCOc2cccc3ccccc23)CC1,45µM*,0%,-7%,0%,x
COc1cc(C2C(C#N)=C(N)Oc3cc(N)ccc32)cc(OC)c1OC (stereo not given),11%,20%,15%[15.4 µM],1%,i
Cc1cc(C)nc(SCC(=O)c2ccc(C)c(C)c2)n1,15%,-2%[15.4 µM],-10%,-1%,i
COc1ccc(N2C(=O)C(C)(C)CS2(=O)=O)cc1S(=O)(=O)NCCc1ccccc1F,-10%,x,x,x,x
Cc1nc(=S)c2ccccc2[nH]1,u,u,8%,-3%,i
Cc1ccsc1CN(C)CC(=O)NC(=O)NCc1ccccc1,34%,x,x,x,x
Cn1nc(C(=O)N(Cc2ccccc2)C2CCS(=O)(=O)C2)c2ccccc2c1=O (stereo not given),-11%,x,x,x,x
CC(=O)Nc1ccccc1-c1c(C)nn2c1N(C(=O)Cc1ccccc1)CCC2,6%[176 µM],x,x,x,x
